Data: PubChem BioAssay (NCI)
Compounds without any hit were thinned out: in the full panel of roughly 79,000, 15% have a hit. Active and inactive are the calls of the source. Cut-off read from the data, not from the text of the source: active = growth inhibition above about 70%; inactive = the rest.

Tests used:
[1] = NCI Yeast Anticancer Drug Screen. Data for the rad52 strain (AID 147);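 note: 0% = growth of vehicle-treated control cultures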; details: S. cerevisiae rad52 mutant growth inhibition, hits give high values
Summary of the method: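 Vehicle-treated cultures served as the reference for growth inhibition of compound-exposed yeast bearing a DNA repair mutation.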

[2] = NCI Yeast Anticancer Drug Screen. Data for the rad50EPP+ strain (AID 151);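 note: 0% = growth of vehicle-treated control cultures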; details: S. cerevisiae rad50 mutant strain, hits give high values
Summary of the method: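 In this screen, rad50EPP+ yeast were exposed to compounds. Growth inhibition was scored against vehicle-treated controls.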

[3] = NCI Yeast Anticancer Drug Screen. Data for the mgt1 strain (AID 153); details: S. cerevisiae mgt1 mutant growth inhibition, hits give high values
Summary of the method: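 mgt1 strain exposed; growth vs vehicle control recorded as inhibition.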

[4] = NCI Yeast Anticancer Drug Screen. Data for the rad50 strain (AID 155);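 note: 0% = growth of vehicle-only cultures of the same strain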; details: S. cerevisiae rad50 strain growth inhibition, hits give high values
Summary of the method: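 Readout: growth inhibition relative to vehicle-treated cultures. Compound exposure was carried out in a genetically defined yeast strain deficient in DNA damage repair.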

[5] = NCI Yeast Anticancer Drug Screen. Data for the mec2-1 strain (AID 157); details: S. cerevisiae mec2-1 strain, hits give high values
Summary of the method: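 Vehicle-treated cultures served as reference for growth inhibition of compound-exposed mec2-1 yeast.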

[6] = NCI Yeast Anticancer Drug Screen. Data for the rad14 strain (AID 159);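 note: 0% = growth of vehicle-treated control cultures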; details: S. cerevisiae rad14 strain growth inhibition, hits give high values
Summary of the method: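 Growth inhibition vs vehicle controls; genetically altered yeast strain (DNA damage repair defect) treated with test compounds.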

[7] = NCI Yeast Anticancer Drug Screen. Data for the sgs1 mgt1 strain (AID 161);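 note: 0% = growth of cultures given vehicle only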; details: S. cerevisiae sgs1 mgt1 strain, hits give high values
Summary of the method: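 Inhibition of yeast growth, normalised to vehicle-treated controls, is reported for a strain bearing genetic alterations in DNA damage repair.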

[8] = NCI Yeast Anticancer Drug Screen. Data for the CLN2oe strain (AID 163);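 note: 0% = growth of vehicle-only control cultures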; details: S. cerevisiae CLN2oe strain, hits give high values
Summary of the method: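 Inhibition relative to vehicle-treated yeast is reported. Cells: strain with genetic alteration in cell-cycle control, grown with compound.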

[9] = NCI Yeast Anticancer Drug Screen. Data for the cln2 rad14 strain (AID 165);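 note: 0% = growth equal to vehicle treated cultures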; details: S. cerevisiae cln2 rad14 strain, hits give high values
Summary of the method: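 Each compound was tested on cln2 rad14 yeast. Inhibition of growth was calculated against vehicle-exposed controls.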

[10] = NCI Yeast Anticancer Drug Screen. Data for the bub3 strain (AID 167); details: S. cerevisiae bub3 mutant strain, hits give high values
Summary of the method: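 Readout: yeast growth inhibition, expressed relative to vehicle-only wells. The test organism is a mutant strain from a panel with lesions in DNA repair or checkpoint genes.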

[11] = NCI Yeast Anticancer Drug Screen. Data for the wt2 strain (AID 169);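 note: 0% = growth of vehicle-treated yeast cultures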; details: S. cerevisiae wt2 strain growth inhibition, hits give high values
Summary of the method: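 Inhibition of yeast growth was determined after compound treatment, normalised to controls receiving only vehicle.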

[12] = NCI Yeast Anticancer Drug Screen. Data for the mlh1 strain (AID 171);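 note: 0% = growth of vehicle-treated control cultures of the same strain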; details: S. cerevisiae mlh1 strain growth inhibition, hits give high values
Summary of the method: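 Vehicle-normalised growth inhibition of a repair- or checkpoint-altered yeast strain following compound treatment.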

[13] = NCI Yeast Anticancer Drug Screen. Data for the sgs1 strain (AID 173);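 note: 0% = growth of vehicle-only control cultures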; details: S. cerevisiae sgs1 mutant, hits give high values
Summary of the method: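 Screen format: yeast with repair or checkpoint alterations, compound exposure, growth read relative to vehicle.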

[14] = NCI Yeast Anticancer Drug Screen. Data for the mlh1 rad18 strain (AID 175); details: S. cerevisiae mlh1 rad18 strain growth inhibition, hits give high values
Summary of the method: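 Vehicle-treated cultures served as the reference for growth inhibition in a yeast strain carrying DNA damage repair alterations exposed to each compound.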

[15] = NCI Yeast Anticancer Drug Screen. Data for the rad18 strain (AID 177); details: S. cerevisiae rad18 mutant growth inhibition, hits give high values
Summary of the method: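 Test articles were incubated with altered yeast defective in DNA damage repair. Results are given as inhibition of growth versus vehicle.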

[16] = at 5.0 µM (retest, dose inferred, filed as 0.5)
[17] = at 50.0 µM (retest, dose inferred, filed as 5.0)

Measured: growth inhibition

CNC(=O)ON(C(C)=O)C(=O)NC
inactive: [1]; at 1.2 µM -27% | [1]; at 3.7 µM -14% | [1]; at 11.0 µM -22% | [1]; at 33.0 µM -38% | [1]; at 100.0 µM -24% | [2]; at 1.2 µM -19% | [2]; at 3.7 µM -15% | [2]; at 11.0 µM -15% | [2]; at 33.0 µM -6% | [2]; at 100.0 µM 42% | [3]; at 1.2 µM -9% | [3]; at 3.7 µM 0% | [3]; at 11.0 µM 0% | [3]; at 33.0 µM 8% | [3]; at 100.0 µM 12% | [4]; at 1.2 µM -17% | [4]; at 3.7 µM -40% | [4]; [16] 13% | [4]; at 11.0 µM -20% | [4]; at 33.0 µM -17% | [4]; [17] 26% | [4]; at 100.0 µM -4% | [5]; at 1.2 µM -9% | [5]; at 3.7 µM -4% | [5]; [16] 2% | [5]; at 11.0 µM 5% | [5]; at 33.0 µM 4% | [5]; [17] 31% | [5]; at 100.0 µM -9% | [6]; at 1.2 µM -47% | [6]; at 3.7 µM -35% | [6]; at 11.0 µM -48% | [6]; at 33.0 µM -47% | [6]; at 100.0 µM -47% | [7]; [16] 62% | [8]; at 1.2 µM -30% | [8]; at 3.7 µM 2% | [8]; at 11.0 µM 19% | [8]; at 33.0 µM 14% | [8]; at 100.0 µM 11% | [9]; [16] 35% | [10]; at 1.2 µM 3% | [10]; at 3.7 µM 4% | [10]; [16] 31% | [10]; at 11.0 µM 23% | [10]; at 33.0 µM 35% | [10]; at 50.0 µM 52% | [10]; at 100.0 µM 60% | [11]; at 1.2 µM -24% | [11]; at 3.7 µM -20% | [11]; at 11.0 µM -22% | [11]; at 33.0 µM -42% | [11]; at 100.0 µM -10% | [12]; at 1.2 µM -43% | [12]; at 3.7 µM -27% | [12]; at 11.0 µM -11% | [12]; at 33.0 µM 4% | [12]; at 100.0 µM -9% | [13]; at 1.2 µM -26% | [13]; at 3.7 µM -49% | [13]; at 11.0 µM -13% | [13]; at 33.0 µM -15% | [13]; at 100.0 µM -19% | [14]; [16] 12% | [14]; [17] 22% | [15]; at 1.2 µM -6% | [15]; at 3.7 µM -24% | [15]; at 11.0 µM -21% | [15]; at 33.0 µM 0% | [15]; at 100.0 µM 24%
active: [7]; [17] 100% | [7]; at 50.0 µM 87.7% | [9]; [17] 99% | [9]; at 50.0 µM 86.2% | [10]; [17] 100%

COc1cc(O)c2c(O)c3c(c4c2c1[C@]1(C4)C(C)=CCCC1(C)C)[C@H](O)[C@@]1(O)CC(=O)C(C(N)=O)=C(O)[C@@]1(O)C3=O
active: [1]; at 3.7 µM 92% | [1]; at 11.0 µM 98% | [1]; at 33.0 µM 98% | [1]; at 100.0 µM 95% | [2]; at 11.0 µM 97% | [2]; at 33.0 µM 96% | [2]; at 100.0 µM 89% | [3]; at 3.7 µM 94% | [3]; at 11.0 µM 99% | [3]; at 33.0 µM 98% | [3]; at 100.0 µM 93% | [4]; at 3.7 µM 87% | [4]; at 11.0 µM 97% | [4]; at 33.0 µM 96% | [4]; [17] 97% | [4]; at 50.0 µM 97% | [4]; at 100.0 µM 92% | [5]; at 3.7 µM 87% | [5]; [16] 83% | [5]; at 11.0 µM 98% | [5]; at 33.0 µM 98% | [5]; [17] 98% | [5]; at 50.0 µM 98.7% | [5]; at 100.0 µM 94% | [6]; at 11.0 µM 97% | [6]; at 33.0 µM 97% | [6]; at 100.0 µM 93% | [7]; [17] 98% | [7]; at 50.0 µM 98.7% | [8]; at 3.7 µM 94% | [8]; at 11.0 µM 98% | [8]; at 33.0 µM 97% | [8]; at 100.0 µM 93% | [9]; [17] 98% | [9]; at 50.0 µM 98.1% | [10]; at 3.7 µM 77% | [10]; at 11.0 µM 98% | [10]; at 33.0 µM 97% | [10]; [17] 98% | [10]; at 50.0 µM 98.2% | [10]; at 100.0 µM 94% | [11]; at 11.0 µM 97% | [11]; at 33.0 µM 96% | [11]; at 100.0 µM 95% | [12]; at 11.0 µM 97% | [12]; at 33.0 µM 97% | [12]; at 100.0 µM 95% | [13]; at 3.7 µM 88% | [13]; at 11.0 µM 97% | [13]; at 33.0 µM 97% | [13]; at 100.0 µM 93% | [14]; [17] 97% | [14]; at 50.0 µM 96.8% | [15]; at 3.7 µM 85% | [15]; at 11.0 µM 97% | [15]; at 33.0 µM 97% | [15]; at 100.0 µM 95%
inactive: [1]; at 1.2 µM -1% | [2]; at 1.2 µM -52% | [2]; at 3.7 µM 60% | [3]; at 1.2 µM -16% | [4]; at 1.2 µM -37% | [4]; [16] 2% | [5]; at 1.2 µM -36% | [6]; at 1.2 µM -57% | [6]; at 3.7 µM 50% | [7]; [16] 21% | [8]; at 1.2 µM -6% | [9]; [16] 1% | [10]; at 1.2 µM -1% | [10]; [16] -7% | [11]; at 1.2 µM -30% | [11]; at 3.7 µM -16% | [12]; at 1.2 µM -21% | [12]; at 3.7 µM 67% | [13]; at 1.2 µM -38% | [14]; [16] -5% | [15]; at 1.2 µM -21%
